This passage reports Inhibition results from ChEMBL document CHEMBL1157539, “Thousands of chemical starting points for antimalarial lead identification” (Nature, 2010).

Common to all, as to assay type: functional
Experiment [1] relates to Plasmodium falciparum. The experiment in a line: GSK_TCMDC: Inhibition of Plasmodium falciparum 3D7 in whole red blood cells, using parasite LDH activity as an index of growth. Test compounds present at 2uM.
For experiment [2], the system named is Plasmodium falciparum. Description: GSK_TCMDC: Inhibition of Plasmodium falciparum Dd2 in whole red blood cells, using parasite LDH activity as an index of growth. Test compounds present at 2uM.
The next experiment relates to HepG2. Description: GSK_TCMDC: Percent inhibition of human HepG2 cell line. Test compounds present at 10uM.

As usually defined, the Inhibition is the change of the read-out against control, counted positive when it falls. A high value points to a strong effect. Take `O=C(O)c1ccc2nc(-c3ccc(-c4ccccc4)cc3)n(C3CCN(Cc4ccc(-c5ncc[nH]5)cc4)CC3)c2c1`: the figures for the Inhibition with Plasmodium falciparum [1], in the experiment on Plasmodium falciparum [2] and in the experiment on HepG2 were 91%, 99% and 3%, respectively.

Turning to `COc1ccc(OC)c(C(O)CNC(C)C)c1.Cl` (stereo not given), the results for the Inhibition in the experiment on Plasmodium falciparum [1], in the experiment on Plasmodium falciparum [2] and in the experiment with HepG2 were 96%, 0% and 3%, respectively.

On to `CNCCCN(C)C(=O)Oc1c(Br)c(C)nc(C)c1-c1ccc(Oc2ccc(OC(F)(F)F)cc2)cc1.Cl`, for which the Inhibition was 96% with Plasmodium falciparum [1], 96% with Plasmodium falciparum [2] and 17% with HepG2.

On to `CC(Cc1ccc(OC2CCCCC2)cc1)NCC(O)c1cccc(Cl)c1.Cl` (stereo not given), for which the Inhibition in the experiment with Plasmodium falciparum [1] is 99%; in the experiment on Plasmodium falciparum [2] it was 99%; with HepG2, 66%.

In the case of `CC[C@H]1CN2CC[C@@H]1C[C@H]2[C@H](O)c1cc(N2CCC(N3CCCCC3)CC2)nc2ccc(OC)cc12`, the Inhibition with Plasmodium falciparum [1] is given as 99%; with Plasmodium falciparum [2] it was 77%; in the experiment on HepG2, 0%.

As for `CC[C@H]1CN2CC[C@H]1C[C@@H]2[C@@H](O)c1cc(Cl)nc2ccc(OC)cc12`, the results for the Inhibition in the experiment on Plasmodium falciparum [1], with Plasmodium falciparum [2] and in the experiment on HepG2 were 98%, 82% and 0%, respectively.

As to `CCN(CC)CCN1C(=O)C(O)(c2ccccc2Cl)c2c1cc(C#N)cc2C(F)(F)F` (stereo not given), the Inhibition turned out to be 88% with Plasmodium falciparum [1], 19% in the experiment with Plasmodium falciparum [2] and 21% in the experiment with HepG2.

Turning to `CS(=O)(=O)Nc1ccc2c(C3CCN(CC4CCN(C(=O)/C=C/c5ccc(Cl)c(Cl)c5)CC4)CC3)c[nH]c2c1`, the Inhibition with Plasmodium falciparum [1] is on record as 99%; in the experiment with Plasmodium falciparum [2] it was 70%; with HepG2 it was 28%.

For `Cc1c(C)c2c(c(C)c1O)CC[C@](C)(C(=O)N1CCC(CN3CCC(c4c[nH]c5ccccc45)CC3)CC1)O2`, the Inhibition in the experiment on Plasmodium falciparum [1] worked out at 100%; in the experiment with Plasmodium falciparum [2] it was 98%; in the experiment on HepG2, 29%.

As for `CCOC(C(=O)OCC1CCCN1C)(c1ccccc1)c1ccccc1` (stereo not given), the results for the Inhibition in the experiment with Plasmodium falciparum [1], with Plasmodium falciparum [2] and in the experiment with HepG2 were 97%, 3% and 13%, respectively.
